This is one part of a sample in which hits are shown more often than they occur.
Pf Dd2 growth – Plasmodium falciparum Dd2 growth inhibition | hit rate 4.3% among 120,000 | Potency, µM (highest dose often 28.9 µM), for inactives: at the highest dose activity, negative = inhibition, hits mostly inhibitors | P. falciparum Dd2 growth, SYBR Green, 72 h; active = well fitted inhibition curve with a large enough effect;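 note: plate controls were DMSO vehicle for no effect and reference drug for full effect; nearly all actives have a fitted effect of over 65% in size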
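Infected erythrocytes (Dd2, 0.3% parasitemia, 2.5% hematocrit final) are added to compound in RPMI-1640/Albumax II medium, grown 72 h at 37C in low oxygen, then lysed with saponin/Triton-X containing SYBR Green and read by fluorescence.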
The depositor's hits bear a star; i = inactive; [ ] = another dose, or the depositor's remark. Potency is the fitted concentration of half-maximal effect.

SMILES | Pf Dd2 growth
COc1cccc(-c2nc3cnccn3c2NCCC(=O)Nc2ccc(F)cc2C)c1 | i
O=C(NCc1ccccc1Cl)C1CCN(c2cnc3nccnc3c2)CC1 | 11.2%
C[C@@]12CO[C@@H](Cc3ccccc3)O[C@@H]1CC[C@]1(C)C2CC[C@@H](O)[C@H]1CC(=O)NCc1ccco1 (stereo not given in full) | i
Cn1ccc2cc(-c3ccc4c(n3)c(=O)ncn4CC3CC3)ccc21 | i
COc1ccc(Cl)cc1NC(=O)c1c(NCc2cccs2)sc2c1CCC(C)C2 (stereo not given) | 12.6µM*
Cc1oc(-c2ccc(C(=O)Nc3cccc(C(F)(F)F)c3)cc2)nc1CSc1ccccc1 | 11.2µM*
FC(F)(F)c1ccc(CN2CC[C@H](c3nc4ccccc4[nH]3)C2)cc1 | i
CN1C[C@H](NCc2ccc(C(F)(F)F)cc2)CCC[C@@H](C(=O)N(C)Cc2cccnc2)CC1=O | -6.8%
Clc1cc(Cl)cc(NC2CNC2)c1 | 22.4µM*
CCCN(C)C(=O)c1c(-c2ccccc2)noc1[C@H](C)O | -2.4%[44.1 µM]
CCn1ccc(C(=O)Nc2ccc3ncnc(N4CCCC4)c3c2)n1 | i
CCS(=O)(=O)N1C[C@@H](Oc2ccccc2)C[C@H]1C(=O)NC | 4.3%
Cc1ncncc1C(=O)N1CCOC(CC(c2ccccc2)c2ccccc2)C1 (stereo not given) | -16.6%
O=c1[nH]c(C2CCCN(CC3CCCCC3)C2)nn1-c1ccccc1 (stereo not given) | i
FC(F)(F)c1ccc2c(c1)nc1n2[C@@H](CNC2CCOCC2)COC1 | i
CN1CCN([C@@H]2[C@H](O)[C@H](CO)O[C@@H]2CNC(=O)c2ccco2)CC1 | -11.4%[44.1 µM]
C[C@H]1[C@@H]2[C@@H](O)[C@H]([C@H](C)C(=O)N3CCCCC3)CC[C@@]2(C)CC[C@@H]1NC(=O)c1cncnc1 | i
Cc1ccc(C)c(N2CCN(S(=O)(=O)c3ccc4[nH]c5c(c4c3)CCCCC5)CC2)c1 | 8.91µM*
COCCNc1nc(-c2c(C)noc2C)cc2cc(CO)oc12 | -10.0%[44.1 µM]
COCC(=O)N(C1CCOCC1)C1CCN(C(=O)c2ccc(OC)cc2C)CC1 | 4.7%
COc1ccc(OC)c(Nc2sc(C(=O)c3ccccc3)c(N)c2S(=O)(=O)c2ccccc2)c1 | 8.91µM*
COCCN1C(=O)c2ccccc2C(C(=O)NC2CCCCC2)C12CCCC2 (stereo not given) | -1.3%
N#Cc1ccc(C(=O)N2CCC(n3cc(-c4nc(-c5ccccc5)no4)nn3)C2)cc1 (stereo not given) | i
Cc1cccc(-c2ccccc2CN)c1 | 10µM*
CCc1cc(=O)n(CC(=O)N2CCN(c3ccccc3OC)CC2)c(-c2ccccc2)n1 | -21.7%
SMILES | Pf Dd2 growth
Cc1cccc(C(=O)N2CCCN(C(=O)C3CC3)C(c3ccccc3)CC(=O)NCC2)c1 (stereo not given) | i
COc1ccccc1-c1onc(C)c1C(=O)NCc1ccccc1Cl | -6.1%
N#CCCN1CCN(C(=O)CCc2cc3ccccc3[nH]c2=O)CC1 | -24.0%
COc1ccc(C(=O)NC(C(=O)NC(C)C(C)C)C2CCN(C(=O)CC(C)(C)C)CC2)cc1 (stereo not given) | -5.5%
CC(C)NC(=O)N1CCC(c2nnc3n2CCNC3)CC1 | 0.0%
O=C1NC2(Cc3ccccc31)CN(CC1CCNC1)C2 (stereo not given) | 18.2%[44.1 µM]
O=C(c1ccoc1)N1CCC(Oc2ccccc2)C1 (stereo not given) | -16.7%
CCN1c2cc(C(=O)Nc3ccc(OC)c(OC)c3)ccc2C(=O)N2CCCCCC21 (stereo not given) | i
CCOC(=O)C1(Cc2ccccc2C)CCCN(Cc2cnc(C)s2)C1 (stereo not given) | 11.2µM*
O=C1CCN(C(=O)c2ccccc2)CCCC(C(=O)NCCCn2cccn2)CCN1 (stereo not given) | 1.1%
COc1cc2c(cc1OC)C(CC(=O)O)N(C(=O)Nc1cc(OC)c(OC)c(OC)c1)CC2 (stereo not given) | i
Cc1ccc(CN2CCn3nnc(CCC(=O)NCc4ccccc4)c3C2)o1 | -15.6%
CCn1cc(-c2ccc(Cl)cc2)cc1C(=O)NCCN1CCOCC1 | -19.0%
O=C(Cc1ccc(N2CCNC2=O)cc1)N1CCC2(CC1)[C@H](O)C[C@@H]2O | -1.9%
CC1CCN(CC2CCCN(C(=O)COc3ccc(F)cc3)CC2)CC1 (stereo not given) | -29.9%
CC(C)c1noc([C@@H]2C[C@H]3C(=O)NCCCCCCN(C(=O)c4cccc(C#N)c4)[C@H]3C2)n1 | i
COCCN1C(=O)c2ccccc2C(C(=O)Nc2ccc(C)cc2Cl)C12CCCC2 (stereo not given) | i
CCCc1cnc2c(c1SCc1cccc(C)c1)c(=O)n(C)c(=O)n2C | 11.2µM*
Cc1cccc(NC(=O)c2c(C)oc3ncnc(N4CCCCC4)c23)c1C | -7.4%
COCc1ccc(CN[C@H]2C[C@@H](Cc3cc(CN4CCCCC4)on3)C2(C)C)o1 | 11.2µM*
Cc1cccc(-c2nc(CN3CCC(C(=O)N4CCc5nc6cc[nH]n6c(=O)c5C4)CC3)c(C)o2)c1 | -7.7%[5.79 µM]
CC[C@@]1(C(=O)O)C[C@H](C(=O)NCCOC)[C@H](c2ccc(OC)cc2)N1C | -0.6%
COCCn1nnnc1C1CC2(CCOCC2)C(=O)N1CCc1ccc(Cl)cc1 (stereo not given) | -6.2%
CN(C)CC1(O)CCC2(CCN(C(=O)CC3CCCC3)CC2)CC1 | i
Cc1ccc(-c2nc(C(=O)NCc3ccc4c(c3)OCO4)no2)cc1 | i
SMILES | Pf Dd2 growth
Cc1cnc(C2CC2)n1CCNC(=O)C1CCN1C1CCCCC1 (stereo not given) | -0.9%
O=C(COc1ccc(-n2cnnn2)cc1)N1CCCC2(CCNCC2)CC1 | -1.1%
COc1ccccc1CN1CCNc2cc(Nc3ccccc3)ncc2C1 | 6.31µM*
COc1ccc(-c2cc(C(F)(F)F)n3nc(C(=O)Nc4cccc(Cl)c4C)cc3n2)cc1 | 39.1%
O=c1ccc(-c2cc(-c3cccc(C(F)(F)F)c3)cn3cncc23)c[nH]1 | i
COc1ccc(-c2cc(N3CCC(NC(=O)c4ccc(C)c(C)c4)C3)n[nH]2)cc1 (stereo not given) | -4.2%
CC(=O)N1CCN(C(=O)C[C@@H]2c3nc(-c4ccsc4)sc3C[C@@H]3[C@](C)(CO)[C@H](O)CC[C@]32C)CC1 | -49.0%
CCOC(=O)N1CCC(c2nnc(CN3CCCCCC3)n2C)CC1 | 6.6%
COCc1nncn1C1CCN(S(=O)(=O)c2ccc(F)c(Cl)c2)CC1 | 2.7%
CCCCN(CCCC)CCNC(=O)c1cn(CC)c2ccc(S(=O)(=O)N3CCc4ccccc4C3)cc2c1=O | -25.1%
COc1ccc(C(=O)NCCn2ccn3nc(-c4ccc(C)cc4C)cc3c2=O)cc1F | -16.1%
NC(=O)COc1ccc(C(=O)N[C@@H]2CN(Cc3ccccn3)CCC[C@H]2O)cc1 | -26.5%[44.1 µM]
CN1C(=O)c2cccn2CC1CNC(=O)C1CCCC1 (stereo not given) | 19.1%
COC(=O)[C@@H]1Cc2c([nH]c3ccccc23)[C@H]2C[C@@H](NCCN(C)C)C[C@@H](c3cccc(Cl)c3)N21 | 2.82µM*
CCOC(=O)C1=C(C)N=C2SC=C(CC(=O)N3CCOCC3)N2C1c1ccccc1OC (stereo not given) | i

Screening results from PubChem.
